Active and inactive are the calls of the source. Unless noted, the rule behind the calls is not given here.
Experiments:
[1] = compounds binding Alexa647 anti-His antibody – biochemical, small-molecule microarray, 635 nm fluorescence, artefact control for SMM control protein annotation, primary screen (AID 1128); details: higher = more signal;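 note: score merges feature fluorescence with signal-to-noise for each printed compound spot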
[2] = tested on: Human papillomavirus type 1a E7 protein (residues 1-88); assay: HPV1a E7 small-molecule binders, primary screen, biochemical, small-molecule microarray, residues 1-88, 635 nm (AID 1129); details: small-molecule microarray binding, fluorescence 635 nm; higher = more signal
[3] = biological target: Focal adhesion kinase 1 (Homo sapiens) (UniProt Q05397); assay: PTK2 protein binding on printed compound slides – biochemical, small-molecule microarray, 635/667 nm fluorescence, BSA, DTT, primary screen (AID 1130); details: 635 nm fluorescence, higher = more signal;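 note: composite of spot emission at 667 nm and signal to noise over triplicate slides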
Focal adhesion kinase 1 (Homo sapiens), sequence (Q05397 whole entry, looked up): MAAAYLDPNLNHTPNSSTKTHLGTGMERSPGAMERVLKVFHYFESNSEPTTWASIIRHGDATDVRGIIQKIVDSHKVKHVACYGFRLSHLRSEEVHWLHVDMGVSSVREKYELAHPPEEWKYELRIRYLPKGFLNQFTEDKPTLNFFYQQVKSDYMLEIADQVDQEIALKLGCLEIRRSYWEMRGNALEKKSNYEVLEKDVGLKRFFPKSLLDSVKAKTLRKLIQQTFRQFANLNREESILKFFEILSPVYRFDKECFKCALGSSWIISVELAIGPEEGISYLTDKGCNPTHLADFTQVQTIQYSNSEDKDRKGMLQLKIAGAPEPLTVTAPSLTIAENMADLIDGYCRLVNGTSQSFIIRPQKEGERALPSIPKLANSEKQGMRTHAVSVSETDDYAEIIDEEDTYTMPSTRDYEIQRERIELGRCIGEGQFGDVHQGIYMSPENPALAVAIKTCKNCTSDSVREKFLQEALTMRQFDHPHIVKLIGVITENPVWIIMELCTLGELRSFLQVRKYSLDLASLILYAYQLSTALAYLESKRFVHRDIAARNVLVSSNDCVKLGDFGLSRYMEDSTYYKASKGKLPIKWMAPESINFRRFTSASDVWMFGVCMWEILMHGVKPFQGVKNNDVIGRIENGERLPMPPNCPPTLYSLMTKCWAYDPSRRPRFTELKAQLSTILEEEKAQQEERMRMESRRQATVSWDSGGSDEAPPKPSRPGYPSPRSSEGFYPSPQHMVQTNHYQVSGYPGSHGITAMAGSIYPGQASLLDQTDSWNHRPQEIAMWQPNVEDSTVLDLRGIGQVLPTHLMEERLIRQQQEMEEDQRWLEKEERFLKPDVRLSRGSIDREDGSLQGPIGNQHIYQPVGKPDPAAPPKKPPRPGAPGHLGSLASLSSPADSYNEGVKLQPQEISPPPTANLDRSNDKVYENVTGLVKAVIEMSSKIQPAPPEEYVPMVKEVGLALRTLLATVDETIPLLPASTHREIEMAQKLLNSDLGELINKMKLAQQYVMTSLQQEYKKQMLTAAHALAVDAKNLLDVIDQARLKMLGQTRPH

[4] = tested on: Fibrinogen (Alexa647-labelled); assay: Alexa647-fibrinogen binding to printed small molecules – biochemical, small-molecule microarray, 635/667 nm fluorescence, artefact control for SMM control-protein annotation, profiling panel (AID 1131); details: fibrinogen-A647 binding fluorescence, higher = more signal;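 note: z-score merges 667 nm fluorescence with per-spot signal-to-noise over triplicate slides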
[5] = biological target: Follistatin (Homo sapiens) (UniProt P19883); assay: FST protein binding to printed compounds – biochemical, small-molecule microarray, 635/667 nm fluorescence, primary screen (AID 1132); details: 635 nm fluorescence, higher = more signal
Follistatin (Homo sapiens), sequence (P19883 whole entry, looked up): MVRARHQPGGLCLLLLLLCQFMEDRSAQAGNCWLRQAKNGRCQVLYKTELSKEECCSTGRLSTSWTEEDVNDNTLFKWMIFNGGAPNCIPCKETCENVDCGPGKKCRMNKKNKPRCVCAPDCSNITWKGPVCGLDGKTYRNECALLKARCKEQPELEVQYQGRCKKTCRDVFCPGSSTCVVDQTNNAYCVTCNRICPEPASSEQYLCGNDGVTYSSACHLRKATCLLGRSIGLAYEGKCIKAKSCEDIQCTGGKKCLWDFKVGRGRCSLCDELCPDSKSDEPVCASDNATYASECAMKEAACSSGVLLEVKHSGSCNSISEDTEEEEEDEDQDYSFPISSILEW

[6] = biological target: Fibroblast growth factor 2 (Homo sapiens) (UniProt P09038); assay: basic fibroblast growth factor binding to printed compounds – biochemical, small-molecule microarray, 635/667 nm fluorescence, primary screen (AID 1133); details: FGF2, fluorescence 635/667, higher = more signal
Fibroblast growth factor 2 (Homo sapiens), sequence (P09038 whole entry, looked up): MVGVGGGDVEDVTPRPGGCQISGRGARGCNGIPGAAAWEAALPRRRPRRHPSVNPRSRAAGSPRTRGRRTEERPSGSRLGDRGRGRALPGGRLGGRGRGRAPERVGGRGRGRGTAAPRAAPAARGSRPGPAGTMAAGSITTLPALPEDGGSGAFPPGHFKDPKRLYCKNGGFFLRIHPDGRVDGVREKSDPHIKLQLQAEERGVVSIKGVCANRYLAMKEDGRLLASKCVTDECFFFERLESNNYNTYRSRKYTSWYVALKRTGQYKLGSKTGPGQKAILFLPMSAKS

[7] = JC-1 mitochondrial potential readout, lung cancer cells – cell-based, A549, JC-1 fluorescence, basal, 24 h, 100 nL, profiling panel (AID 1138); details: higher = more signal;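 note: A549 lung adenocarcinoma cells under basal conditions with no added stimulus; test concentration not given here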
Lefty1 = Lefty1 protein binding to printed compounds – biochemical, small-molecule microarray, 635/667 nm fluorescence, primary screen (AID 1139); details: fluorescence 635/667, higher = more signal
[8] = tested on: wheat germ agglutinin (Triticum aestivum), Alexa647-labelled; assay: Alexa647-WGA lectin binding to printed small molecules – biochemical, small-molecule microarray, 635/667 nm fluorescence, artefact control for SMM control-protein annotation, profiling panel (AID 1140); details: WGA-A647 binding, 635 nm fluorescence, higher = more signal;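 note: score merges 667 nm feature emission with signal to noise over triplicate slides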
[9] = biological target: Luciferin 4-monooxygenase (Photinus pyralis) (UniProt P08659); assay: inhibition of purified Photinus pyralis luciferase – biochemical, luminescence, purified enzyme, 2006 set, primary screen (AID 1141); details: purified firefly luciferase, SteadyGlo luminescence, 30 min; higher = more signal, called active from +8 up or from −8 down;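 note: cell-free assay with purified firefly luciferase at 100 ng per well in PBS; test concentration not given here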
Luciferin 4-monooxygenase (Photinus pyralis), sequence (P08659 whole entry, looked up): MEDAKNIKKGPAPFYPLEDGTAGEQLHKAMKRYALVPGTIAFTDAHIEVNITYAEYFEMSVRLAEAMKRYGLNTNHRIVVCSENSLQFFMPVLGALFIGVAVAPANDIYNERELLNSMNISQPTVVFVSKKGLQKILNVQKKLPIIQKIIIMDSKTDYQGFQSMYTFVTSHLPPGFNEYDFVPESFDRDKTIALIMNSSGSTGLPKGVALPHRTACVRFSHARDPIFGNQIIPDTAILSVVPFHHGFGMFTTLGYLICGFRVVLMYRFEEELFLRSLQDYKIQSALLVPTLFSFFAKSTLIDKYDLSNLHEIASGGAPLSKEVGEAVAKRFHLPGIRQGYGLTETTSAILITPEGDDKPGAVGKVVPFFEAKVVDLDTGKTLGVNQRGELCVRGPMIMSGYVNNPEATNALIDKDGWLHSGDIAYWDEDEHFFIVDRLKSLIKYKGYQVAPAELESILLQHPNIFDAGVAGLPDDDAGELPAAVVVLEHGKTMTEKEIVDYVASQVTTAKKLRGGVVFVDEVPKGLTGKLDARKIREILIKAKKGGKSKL

[10] = tested on: Wnt5a (protein binding on small-molecule microarray); assay: small molecules binding Wnt5a protein – biophysical, small-molecule microarray, 635/667 nm fluorescence, primary screen (AID 1142); details: 635 nm fluorescence, higher = more signal;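 note: fluorescence read at 667 nm with signal to noise per printed feature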
[11] = ATP-based viability of Huh7 replicon cells – cell-based, CellTiter-Glo luminescence, basal, 48 h, cytotoxicity control for HCV replication inhibitor project, primary screen (AID 1143); details: higher = more signal, called active from +8 up or from −8 down;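 note: Huh7 hepatoma cells carrying a hepatitis C replication reporter with no stimulus; test concentration not given here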
[12] = Pseudomonas biofilm growth suppression – PAO1 strain, BacTiter-Glo luminescence, LB-PBS, primary screen (AID 1144); details: P. aeruginosa PAO1 biofilm, 12 h, higher = more signal
[13] = basal CRE-LacZ reporter activity in PC12 – cell-based, unstimulated, primary screen (AID 1145); details: no forskolin, luminescence, 4.5 h, higher = more signal, called active from +8 up or from −8 down
[14] = forskolin-driven CRE-LacZ activity in PC12 – cell-based, CRE-LacZ reporter, forskolin-stimulated, primary screen (AID 1146); details: luminescence, 4.5 h, higher = more signal, called active from +8 up or from −8 down;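 note: PC12 cells with 6xCRE LacZ reporter stimulated by forskolin 10 µM; beta-galactosidase reporter signal reflecting CREB driven transcription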
[15] = biological target: Streptavidin (Streptomyces avidinii) (UniProt P22629); assay: compounds binding control protein streptavidin – biophysical, small-molecule microarray, 635/667 nm fluorescence, artefact control for SMM compound annotation, primary screen (AID 1147); details: higher = more signal;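 note: signal reflects streptavidin binding to arrayed compounds as a control protein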
Streptavidin (Streptomyces avidinii), sequence (P22629 whole entry, looked up): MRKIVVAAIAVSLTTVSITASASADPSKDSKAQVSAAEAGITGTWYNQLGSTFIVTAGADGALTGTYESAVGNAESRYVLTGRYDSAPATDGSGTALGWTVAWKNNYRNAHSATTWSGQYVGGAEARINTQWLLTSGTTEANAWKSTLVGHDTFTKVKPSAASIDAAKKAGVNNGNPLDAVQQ

[16] = probe aInhba binding on compound microarray – biochemical, small-molecule microarray, 635/667 nm fluorescence, primary screen (AID 1148); details: higher = more signal;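 note: score merges 667nm spot fluorescence with signal-to-noise for antibody binding to printed compounds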
Torsin-1A (Homo sapiens) [17] = biological target: Torsin-1A (Homo sapiens) (UniProt O14656); assay: TOR1A wild-type binding on microarray – cell lysate, small-molecule microarray, lysate, 635/667 nm, primary screen (AID 1149); details: COS7 hTOR1A-WT lysate, 635 nm fluorescence, higher = more signal
Torsin-1A (Homo sapiens), sequence (O14656 whole entry, looked up): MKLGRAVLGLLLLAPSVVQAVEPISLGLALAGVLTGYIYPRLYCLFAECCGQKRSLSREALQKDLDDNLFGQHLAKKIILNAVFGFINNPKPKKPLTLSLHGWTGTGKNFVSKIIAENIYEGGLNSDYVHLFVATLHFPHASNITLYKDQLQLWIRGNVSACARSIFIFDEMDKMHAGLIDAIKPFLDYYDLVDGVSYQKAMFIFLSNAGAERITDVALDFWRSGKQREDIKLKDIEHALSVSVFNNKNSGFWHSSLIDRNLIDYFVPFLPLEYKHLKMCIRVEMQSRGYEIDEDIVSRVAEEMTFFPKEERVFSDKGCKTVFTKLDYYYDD

Torsin-1A (Homo sapiens) [18] = biological target: Torsin-1A (Homo sapiens) (UniProt O14656); assay: torsin A mutant lysate binding on microarrays – cell lysate, small-molecule microarray, COS7 lysate, 635/667 nm fluorescence, primary screen (AID 1150); details: COS7 hTOR1A mutant lysate, 635 nm fluorescence, higher = more signal;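 note: score pools 667 nm emission and signal to noise measuring lysate protein binding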
[19] = tested on: Sonic hedgehog protein (Shh); assay: Sonic hedgehog microarray binding compounds – biochemical, small-molecule microarray, 635/667 nm fluorescence, primary screen (AID 1151); details: 635 nm fluorescence, higher = more signal;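 note: Shh protein binding to compounds spotted on small-molecule microarray slides; score combines spot fluorescence intensity with signal-to-noise across triplicate slides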

SMILES	composite z-score [1]	composite z-score [2]	composite z-score [3]	composite z-score [4]	composite z-score [5]	composite z-score [6]	z-score [7]	composite z-score (Lefty1)	composite z-score [8]	z-score [9]	composite z-score [10]	z-score [11]	z-score [12]	z-score [13]	z-score [14]	composite z-score [15]	composite z-score [16]	composite z-score (Torsin-1A (Homo sapiens) [17])	composite z-score (Torsin-1A (Homo sapiens) [18])	composite z-score [19]
CC(C)=CCCC(C)=CCON=C1C[C@@H](O)[C@@H](O)[C@@H]2[C@@H]3C(=O)N(Cc4ccccc4)C(=O)[C@@H]3CC[C@H]12	0.267	1.2	0.171	0.476	0.669	0.736	-0.566	0.751	0.283	0.71 (inactive)	-0.0617	-3.4 (inactive)	-0.302 (inactive)	-0.293 (inactive)	-0.96 (inactive)	0.0609	-0.0736	0.23	0.0793	0.993
CC(CCN1CCCCc2nc(C)c(C)cc21)=NO[C@H](C)c1cn([C@H](CO)Cc2ccccc2)nn1	0.566	-0.556	-0.0044	0.339	0.965	1.01	0.0726	1.08	-0.154	-1.09 (inactive)	0.101	-1.11 (inactive)	0.0152 (inactive)	2.24 (inactive)	0.743 (inactive)	0.0378	-0.256	2.04	0.164	1.32
C[C@H]1COC(=O)[C@@H]2CCCN2C(=O)[C@@H](C)COC(=O)[C@H](Cc2ccccc2)NC1=O	0.305	0.767	0.0349	0.208	0.42	0.458	-0.731	0.96	0.111	1.48 (inactive)	0.0398	0.257 (inactive)	-0.0355 (inactive)	-0.468 (inactive)	0.574 (inactive)	0.0706	-0.045	0.146	0.0507	0.515
CC[C@@H](c1ccccc1)n1c(=O)n2n(c1=O)[C@H]1[C@H](O)[C@@H]3O[C@@H]3C(=NOC[C@@H](O)COCc3ccco3)[C@H]1CC2	-0.74	-0.629	0.587	-1.9	0.361	0.167	-0.0823	0.389	0.534	-0.47 (inactive)	0.112	0.456 (inactive)	0.232 (inactive)	0.704 (inactive)	0.427 (inactive)	-0.715	-0.257	-0.354	-0.517	1.07
CCOC(=O)[C@H](Cc1ccccc1)NC(=O)CCC1CC(OC(=O)NCc2cccc3ccccc23)CC2(CCCC(COC(=O)NCCC(C)C)O2)O1 (stereo not given in full)	0.603	-0.431	-0.225	0.604	0.123	-0.278	-0.0858	0.129	0.757	0.871 (inactive)	-0.0404	0.0896 (inactive)	-0.863 (inactive)	-0.525 (inactive)	0.214 (inactive)	1.8	-0.231	1.5	-0.359	-0.226
COC(=O)CC=C[C@@H](C)[C@@H](C=NOCC[C@@H]1C=C[C@H](OC(C)=O)[C@@H](COC(C)=O)O1)NS(=O)(=O)c1ccc(C)cc1	2.34	-0.185	0.15	-0.329	0.273	0.237	-0.482	0.36	-0.477	1.2 (inactive)	0.146	0.415 (inactive)	0.493 (inactive)	1.28 (inactive)	0.378 (inactive)	-0.376	-0.0523	1.14	1.44	0.554
CC(C)=NOC[C@@H](C)[C@H](OCc1ccccc1)C(C)C	0.164	-1.56	-0.15	-0.22	-0.476	-0.229	-0.375	-0.458	-0.351	-1.4 (inactive)	-0.437	0.563 (inactive)	-0.181 (inactive)	1.17 (inactive)	0.112 (inactive)	0.0253	-0.128	-0.522	-0.31	-0.448
CC1O[C@H]2C3=C(C(=O)[C@@H]4O[C@@H]4[C@H]3O)[C@@H]1C1[C@@H](C)OC=C3[C@H](O)C4O[C@@H]4C(=NOCc4ccccc4)[C@]312 (stereo not given in full)	0.331	-0.492	-0.0962	-1.18	-0.117	0.468	0.476	0.16	-0.911	-0.399 (inactive)	0.161	-3.64 (inactive)	0.933 (inactive)	2.18 (inactive)	6.5 (inactive)	-0.438	-0.0963	1.66	-0.073	0.242
COC(=O)[C@H](C)NC(=O)CCC1CC(OC(=O)NCCc2ccc(F)cc2)CC2(CCCC(COC(=O)NCCC(C)C)O2)O1 (stereo not given in full)	0.959	0.168	0.0069	0.939	0.577	0.761	2.09	0.899	0.323	-0.447 (inactive)	0.255	-0.872 (inactive)	-1.41 (inactive)	0.109 (inactive)	0.283 (inactive)	0.0943	0.0047	-0.184	-0.0067	1.22
CO[C@H]1COC(=O)[C@H](C)NC(=O)[C@@H](C)COC(=O)[C@H]2CCCN2C(=O)CC=C[C@H]1C	-0.395	0.185	0.0089	-0.157	0.593	0.806	-0.392	0.632	-0.375	0.574 (inactive)	0.139	0.191 (inactive)	-0.312 (inactive)	-0.906 (inactive)	-0.432 (inactive)	-0.323	-0.121	-0.0249	0.182	1.4

— PubChem BioAssay
